# Results published in paper PMC7862700, “An all-to-all approach to the identification of sequence-specific readers for epigenetic DNA modifications on cytosine”.
# Experiments:
# Experiment in all cases: DAPPL (digital affinity profiling via proximity ligation, sequencing); 10 mM Tris-HCl pH 7.5, 50 mM NaCl, 1 mM DTT, 4% glycerol, room temperature, 30 min; GST-TFs on glutathione beads, 16-mer random dsDNA library, 0.1% formaldehyde crosslink after washing; high values mean tight binding
# Details in all cases: protein: recombinant; tags: N-terminal GST; dsDNA, one strand shown
# FLI1 = target: T1, FLI1 (Homo sapiens, UniProt Q01543 1-452)
# T1 sequence: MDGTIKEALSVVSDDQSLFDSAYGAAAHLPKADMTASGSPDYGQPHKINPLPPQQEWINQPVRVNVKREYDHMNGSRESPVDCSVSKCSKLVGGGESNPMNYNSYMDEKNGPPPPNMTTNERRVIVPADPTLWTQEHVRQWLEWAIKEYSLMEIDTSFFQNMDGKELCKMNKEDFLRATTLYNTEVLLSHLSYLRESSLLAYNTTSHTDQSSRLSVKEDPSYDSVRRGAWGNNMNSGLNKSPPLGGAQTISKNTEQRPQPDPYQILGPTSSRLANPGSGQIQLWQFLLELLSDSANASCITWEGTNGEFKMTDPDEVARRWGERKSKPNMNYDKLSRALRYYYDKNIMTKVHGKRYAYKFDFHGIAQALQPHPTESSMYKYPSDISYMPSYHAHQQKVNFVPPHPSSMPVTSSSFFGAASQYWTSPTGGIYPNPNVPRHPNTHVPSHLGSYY
# How it was run: (§1)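 Human transcription factors fused to GST were expressed in yeast, captured on glutathione beads, given DNA barcodes and pooled with a GST-only negative control. Pools were incubated with 200 nmole of a 16-mer random double-stranded DNA library in Tris/NaCl/DTT/glycerol buffer at room temperature for 30 min. They were then washed, crosslinked with 0.1% formaldehyde, proximity-ligated (BsaI/T4 ligase, 1 h, 37 °C), PCR-amplified and sequenced on an Illumina NextSeq500. Binding signal is each 6-mer's read frequency for a factor divided by its frequency for the GST control.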
# ELK1 = target: T2, ELK1 (Homo sapiens, UniProt P19419 1-428)
# T2 sequence: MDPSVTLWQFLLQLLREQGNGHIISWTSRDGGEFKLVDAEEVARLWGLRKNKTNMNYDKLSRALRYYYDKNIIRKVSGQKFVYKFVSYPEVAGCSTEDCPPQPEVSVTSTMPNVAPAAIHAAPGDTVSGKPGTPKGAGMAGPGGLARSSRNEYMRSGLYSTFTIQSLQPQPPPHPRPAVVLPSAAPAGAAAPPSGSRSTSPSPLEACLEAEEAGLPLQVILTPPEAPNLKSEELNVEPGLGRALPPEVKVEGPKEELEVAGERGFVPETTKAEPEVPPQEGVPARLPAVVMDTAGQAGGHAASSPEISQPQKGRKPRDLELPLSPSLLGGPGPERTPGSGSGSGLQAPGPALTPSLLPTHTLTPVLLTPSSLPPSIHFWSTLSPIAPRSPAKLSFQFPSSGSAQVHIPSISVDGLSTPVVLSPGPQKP
# How it was run: as §1
# GABPA = target: T3, GABPA (Homo sapiens, UniProt Q06546 1-454)
# T3 sequence: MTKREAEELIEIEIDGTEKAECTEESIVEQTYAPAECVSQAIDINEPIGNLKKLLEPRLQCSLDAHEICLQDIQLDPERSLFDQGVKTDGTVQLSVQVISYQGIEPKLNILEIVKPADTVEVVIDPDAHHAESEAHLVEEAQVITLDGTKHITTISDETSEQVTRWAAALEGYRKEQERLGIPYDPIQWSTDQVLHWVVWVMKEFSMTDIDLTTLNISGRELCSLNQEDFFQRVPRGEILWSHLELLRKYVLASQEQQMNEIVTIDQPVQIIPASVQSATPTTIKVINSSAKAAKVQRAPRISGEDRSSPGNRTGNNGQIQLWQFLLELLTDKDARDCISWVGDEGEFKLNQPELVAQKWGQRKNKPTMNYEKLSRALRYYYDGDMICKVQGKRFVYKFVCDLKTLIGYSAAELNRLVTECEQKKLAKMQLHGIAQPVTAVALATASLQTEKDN
# How it was run: as §1
# ERG = target: T4, ERG (Homo sapiens, UniProt P11308 1-479)
# T4 sequence: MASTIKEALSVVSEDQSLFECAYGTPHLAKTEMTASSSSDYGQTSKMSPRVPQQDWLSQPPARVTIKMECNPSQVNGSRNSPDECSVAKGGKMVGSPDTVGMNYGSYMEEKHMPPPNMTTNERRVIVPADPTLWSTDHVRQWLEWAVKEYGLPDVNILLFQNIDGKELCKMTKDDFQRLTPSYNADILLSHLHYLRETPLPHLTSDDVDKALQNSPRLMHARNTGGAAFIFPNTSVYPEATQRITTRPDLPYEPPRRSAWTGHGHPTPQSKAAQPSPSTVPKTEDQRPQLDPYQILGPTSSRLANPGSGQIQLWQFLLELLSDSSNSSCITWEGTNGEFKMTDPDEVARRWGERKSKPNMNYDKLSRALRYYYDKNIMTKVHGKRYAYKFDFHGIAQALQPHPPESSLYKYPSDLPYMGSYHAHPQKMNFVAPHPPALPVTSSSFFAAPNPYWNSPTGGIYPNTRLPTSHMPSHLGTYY
# How it was run: as §1
# ELF1 = ELF1 (Homo sapiens, UniProt P32519 1-619)
# Chain of ELF1 (P32519 whole entry): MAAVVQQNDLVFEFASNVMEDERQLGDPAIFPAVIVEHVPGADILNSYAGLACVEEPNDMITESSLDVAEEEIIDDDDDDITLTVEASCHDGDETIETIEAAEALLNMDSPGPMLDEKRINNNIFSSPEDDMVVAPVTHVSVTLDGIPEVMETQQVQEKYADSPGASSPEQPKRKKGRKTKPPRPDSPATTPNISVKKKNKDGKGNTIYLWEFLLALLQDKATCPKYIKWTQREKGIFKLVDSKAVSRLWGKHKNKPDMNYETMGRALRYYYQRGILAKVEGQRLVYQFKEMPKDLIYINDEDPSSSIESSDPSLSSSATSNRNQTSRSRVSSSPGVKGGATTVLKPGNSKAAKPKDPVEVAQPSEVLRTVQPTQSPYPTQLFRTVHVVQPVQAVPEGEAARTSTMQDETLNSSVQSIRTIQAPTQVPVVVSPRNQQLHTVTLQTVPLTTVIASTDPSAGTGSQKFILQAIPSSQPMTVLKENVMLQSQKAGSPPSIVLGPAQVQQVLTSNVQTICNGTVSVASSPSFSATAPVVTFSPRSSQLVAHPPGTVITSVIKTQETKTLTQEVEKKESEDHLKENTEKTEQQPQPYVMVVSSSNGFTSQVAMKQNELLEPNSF
# How it was run: as §1
# EHF = target: T5, EHF (Homo sapiens, UniProt Q9NZC4 1-300)
# T5 sequence: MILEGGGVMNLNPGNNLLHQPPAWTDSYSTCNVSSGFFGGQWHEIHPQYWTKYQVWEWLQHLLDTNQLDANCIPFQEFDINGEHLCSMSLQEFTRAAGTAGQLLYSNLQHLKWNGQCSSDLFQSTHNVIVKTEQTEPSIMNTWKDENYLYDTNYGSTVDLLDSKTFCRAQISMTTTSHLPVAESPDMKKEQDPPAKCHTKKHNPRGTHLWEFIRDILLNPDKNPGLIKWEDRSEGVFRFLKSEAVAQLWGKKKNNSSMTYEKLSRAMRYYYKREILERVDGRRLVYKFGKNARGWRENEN
# How it was run: as §1
# SPI1 = SPI1 (Homo sapiens, UniProt P17947 1-270)
# How it was run: as §1
# SPIB = SPIB (Homo sapiens, UniProt Q01892 1-262)
# Chain of SPIB (Q01892 whole entry): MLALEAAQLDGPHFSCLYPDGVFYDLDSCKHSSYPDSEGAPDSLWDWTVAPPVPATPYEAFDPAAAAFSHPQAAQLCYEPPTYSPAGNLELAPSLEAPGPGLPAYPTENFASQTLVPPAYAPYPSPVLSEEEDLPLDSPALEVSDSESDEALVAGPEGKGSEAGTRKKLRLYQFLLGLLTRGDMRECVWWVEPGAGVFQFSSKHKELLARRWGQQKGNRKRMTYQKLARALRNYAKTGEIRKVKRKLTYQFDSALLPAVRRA
# How it was run: as §1
# ELK3 = target: T6, ELK3 (Homo sapiens, UniProt P41970 1-407)
# T6 sequence: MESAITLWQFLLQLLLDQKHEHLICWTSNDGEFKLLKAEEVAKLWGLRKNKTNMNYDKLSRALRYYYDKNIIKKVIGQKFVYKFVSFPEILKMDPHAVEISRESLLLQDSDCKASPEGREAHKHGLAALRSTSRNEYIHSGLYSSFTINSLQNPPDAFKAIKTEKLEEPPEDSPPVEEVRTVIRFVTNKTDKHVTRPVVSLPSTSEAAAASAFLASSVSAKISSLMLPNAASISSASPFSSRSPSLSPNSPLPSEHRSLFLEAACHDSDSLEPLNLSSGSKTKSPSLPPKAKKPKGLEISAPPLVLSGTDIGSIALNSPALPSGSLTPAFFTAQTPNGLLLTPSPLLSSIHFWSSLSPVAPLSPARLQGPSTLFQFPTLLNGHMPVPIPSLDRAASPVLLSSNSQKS
# How it was run: as §1
Sequence,binding signal (FLI1),binding signal (ELK1),binding signal (GABPA),binding signal (ERG),binding signal (ELF1),binding signal (EHF),binding signal (SPI1),binding signal (SPIB),binding signal (ELK3)
AGTGGC,"1.31 fold enrichment (6-mer frequency, TF over GST control)","1.19 fold enrichment (6-mer frequency, TF over GST control)","1.2 fold enrichment (6-mer frequency, TF over GST control)","1.28 fold enrichment (6-mer frequency, TF over GST control)","1.23 fold enrichment (6-mer frequency, TF over GST control)","1.4 fold enrichment (6-mer frequency, TF over GST control)","1.75 fold enrichment (6-mer frequency, TF over GST control)","1.3 fold enrichment (6-mer frequency, TF over GST control)","1.31 fold enrichment (6-mer frequency, TF over GST control)"
GGGCTT,"1.31 fold enrichment (6-mer frequency, TF over GST control)","1.18 fold enrichment (6-mer frequency, TF over GST control)","1.15 fold enrichment (6-mer frequency, TF over GST control)","1.21 fold enrichment (6-mer frequency, TF over GST control)","1.19 fold enrichment (6-mer frequency, TF over GST control)","1.24 fold enrichment (6-mer frequency, TF over GST control)","1.1 fold enrichment (6-mer frequency, TF over GST control)","1.2 fold enrichment (6-mer frequency, TF over GST control)","1.41 fold enrichment (6-mer frequency, TF over GST control)"
ACTTAC,"1.14 fold enrichment (6-mer frequency, TF over GST control)","1.17 fold enrichment (6-mer frequency, TF over GST control)","1.2 fold enrichment (6-mer frequency, TF over GST control)","1.1 fold enrichment (6-mer frequency, TF over GST control)","1.18 fold enrichment (6-mer frequency, TF over GST control)","1.28 fold enrichment (6-mer frequency, TF over GST control)","1.27 fold enrichment (6-mer frequency, TF over GST control)","1.1 fold enrichment (6-mer frequency, TF over GST control)","1.12 fold enrichment (6-mer frequency, TF over GST control)"
TTATAA,"1.21 fold enrichment (6-mer frequency, TF over GST control)","1.16 fold enrichment (6-mer frequency, TF over GST control)","1.15 fold enrichment (6-mer frequency, TF over GST control)","1.14 fold enrichment (6-mer frequency, TF over GST control)","1.14 fold enrichment (6-mer frequency, TF over GST control)","1.16 fold enrichment (6-mer frequency, TF over GST control)","1.16 fold enrichment (6-mer frequency, TF over GST control)","1.2 fold enrichment (6-mer frequency, TF over GST control)","1.33 fold enrichment (6-mer frequency, TF over GST control)"
CCCCTG,"1.22 fold enrichment (6-mer frequency, TF over GST control)","1.23 fold enrichment (6-mer frequency, TF over GST control)","1.26 fold enrichment (6-mer frequency, TF over GST control)","1.18 fold enrichment (6-mer frequency, TF over GST control)","1.22 fold enrichment (6-mer frequency, TF over GST control)","1.17 fold enrichment (6-mer frequency, TF over GST control)","1.25 fold enrichment (6-mer frequency, TF over GST control)","1.1 fold enrichment (6-mer frequency, TF over GST control)","1.27 fold enrichment (6-mer frequency, TF over GST control)"
TCTCCG,"1.51 fold enrichment (6-mer frequency, TF over GST control)","1.49 fold enrichment (6-mer frequency, TF over GST control)","1.57 fold enrichment (6-mer frequency, TF over GST control)","1.42 fold enrichment (6-mer frequency, TF over GST control)","1.6 fold enrichment (6-mer frequency, TF over GST control)","1.57 fold enrichment (6-mer frequency, TF over GST control)","1.54 fold enrichment (6-mer frequency, TF over GST control)","1.52 fold enrichment (6-mer frequency, TF over GST control)","1.38 fold enrichment (6-mer frequency, TF over GST control)"
GGCCTC,"1.25 fold enrichment (6-mer frequency, TF over GST control)","1.2 fold enrichment (6-mer frequency, TF over GST control)","1.26 fold enrichment (6-mer frequency, TF over GST control)","1.19 fold enrichment (6-mer frequency, TF over GST control)","1.17 fold enrichment (6-mer frequency, TF over GST control)","1.21 fold enrichment (6-mer frequency, TF over GST control)","1.11 fold enrichment (6-mer frequency, TF over GST control)","1.18 fold enrichment (6-mer frequency, TF over GST control)","1.1 fold enrichment (6-mer frequency, TF over GST control)"
